Shown are actives, neighbours in structure and some others; about 27% of the full set was active somewhere.
CYP2C9 activ – activators of human CYP2C9; activation factor at 5 µM; actives 1.4% (n = 96,000); recombinant CYP2C9, luciferin-H conversion, luminescence; hits give high values; factor 1 = untreated enzyme, 0 = blocked; AID 1024;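 active = activation factor of 2 or more for CYP2C9 at a 5 µM dose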;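 note: 0 = sulfaphenazole-blocked wells and 1 = vehicle-only wells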
Cav3 T inh – blocks human Cav3.2 T-type calcium channel | Cav3.2-expressing cells, Fluo-4 calcium fluorescence FDSS; hits give low values | AID 449739 | B-score at 10 µM | O95180 | actives 4% (n = 100,000);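 active = single-dose well whose peak fluorescence ratio is a statistical outlier from its plate by either plate-standardised score or position-corrected B-score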
CYP2C19 inh – inhibitors of human CYP2C19; CYP2C19 Supersomes, luciferin-H EGE luminescence, 30 min; inhibition, % at 5 µM; P33261; actives 21% (n = 96,000); AID 778;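 active = CYP2C19 inhibition above a set limit at 5 µM in the primary screen, cut at about 50% in these data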;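 note: plate controls were negative control wells for no effect and 2.5 mM tranylcypromine positive control for full effect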
CYP2C19 act – cytochrome P450 2C19 (human) activation | activation factor at 5 µM | P33261 | recombinant CYP2C19, luciferin-H EGE luminescence; hits give high values; 0 = fully inhibited enzyme, 1 = untreated enzyme | AID 1025 | 96,000 tested, under 10 active;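 active = activation factor of at least 2 at 5 µM in the primary screen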;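 note: 0 = wells with 2.5 mM tranylcypromine and 1 = vehicle-only wells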
CYP2C9 inhib – blocks human cytochrome P450 2C9; inhibition, % at 5 µM; P11712; CYP2C9 Supersomes, luciferin-H conversion, luminescence; actives 20% (n = 96,000);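 active = blocking of liver enzyme CYP2C9 beyond about 50% at 5 µM, limit read from the data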
The depositor's hits bear a star; nt = no result given.

SMILES	CYP2C9 activ	Cav3 T inh	CYP2C19 inh	CYP2C19 act	CYP2C9 inhib
CCOC(=O)N1CCC(NC(=O)c2ccc(CS(=O)(=O)c3ccc(OC)cc3)o2)CC1	0.1	0.79	-3	1	93*
COC(=O)CNc1nc(OC)nc(N(C)C)n1	1.3	-0.25	-21	1.2	-32
O=S(=O)(NCCOCC(F)(F)F)c1ccc2oc3ccccc3c2c1	nt	-4.3*	nt	nt	nt
COc1ccc(C(=O)NCc2nnc(SC)n2C2CCCCC2)cc1	nt	-0.77	nt	nt	nt
Cc1occc1-c1nnc(SCC(=O)Nc2ccccc2)n1C(C)c1ccccc1 (centres undefined)	0	-4.3*	89*	0.1	96*
O=[N+]([O-])c1cc(/C=N/OCc2c(Cl)cccc2Cl)ccc1N1CCOCC1	0.6	-1.4	7	0.9	37
O=C(NC1CCCCC1)c1ccc2c(c1)S(=O)(=O)c1ccccc1C2=O	nt	-1.3	nt	nt	nt
COc1ccc(OC)c(N/C=C2/CCCCC2=O)c1	0.4	-0.88	31	0.7	55*
Cc1ccc(NC(=O)c2ccc3c(c2)N(CC(=O)N2CCCCC2)C(=O)C(C)(C)O3)cc1	0	1.7	58*	0.4	99*
O=c1n(S(=O)(=O)c2cccc3cccnc23)c2ccccc2n1S(=O)(=O)c1cccc2cccnc12	0.5	1.1	17	0.8	48
CCOc1ccccc1C(=O)NC(CO)C(=O)O (centres undefined)	1.1	1.4	-5	1	-6
CC1=CCC(C(=O)O)(C(=O)N/N=C/c2cccs2)C(c2ccc(F)cc2)C1 (centres undefined)	0.3	-0.21	8	0.9	67*
CCc1nc2oc3cc(OC)ccc3c(=O)c2c(=O)n1Cc1ccccc1	0.5	0.99	53*	0.5	49
O=C(Nc1ccccc1-c1nnn(CC(=O)N2CCc3ccccc3C2)n1)C1CCC1	0.4	-1.1	20	0.8	65*
Clc1cccc(CSC2=NCCCN2)c1	nt	0.11	nt	nt	nt
Cc1ccccc1CS(=O)(=O)c1snnc1C	1	1	55*	0.5	-1
CC1CN(C(=O)c2cc3c(=O)n4ccccc4nc3s2)CC(C)O1 (centres undefined)	0.8	-0.013	8	0.9	17
COc1cccc(C2CC(c3c(-c4ccccc4)c4cc(Cl)ccc4[nH]c3=O)=NN2S(C)(=O)=O)c1OC (centres undefined)	0.5	0.36	24	0.8	51*
Cc1ccc(NC2=NCC(=O)N2CCc2ccccc2)cc1C	0.5	-0.033	98*	0	50
Cc1ccccc1C(=O)OCCCN=C1NS(=O)(=O)c2ccccc21	nt	-0.16	nt	nt	nt
Cc1ccc(S(=O)(=O)Nc2cccc(NC(=O)CN3CCCCC3)c2)cc1	0.1	0.7	92*	0.1	92*
COC(C(=O)Nc1ccc(F)cc1F)c1ccccc1 (centres undefined)	1	1.3	21	0.8	-2
COc1ccc2cc(Br)ccc2c1CC(=O)NC1CC(C)(C)NC(C)(C)C1	0.9	0.12	17	0.8	13
O=S(=O)(c1cccc(C(F)(F)F)c1)N(CCCN1CCOCC1)Cc1cccs1	0.8	-1.4	64*	0.4	21
CCCc1nc(N)c(C#N)c(-c2cccnc2)c1CC	0.8	1.2	61*	0.4	24
SMILES	CYP2C9 activ	Cav3 T inh	CYP2C19 inh	CYP2C19 act	CYP2C9 inhib
Cc1c(C)c2ccc(OCc3ccc(C(=O)O)o3)c(C)c2oc1=O	0.8	1.3	1	1	21
Cc1nn(Cc2ccccc2)c(C)c1CCC(=O)O	1	0.15	5	1	-4
COc1cccc(OCC(=O)N(Cc2nc(-c3ccc(Cl)cc3)no2)C(C)C)c1	0.1	-2.6	88*	0.1	87*
CCOC(=O)C1CCN(C(=O)CCNC(=O)Cn2ccc3ccccc3c2=O)CC1	1.1	0.51	5	1	-11
COc1ccc(C[C@@H]2CN3C(=NC[C@@H]3C)N2CCNC(=O)c2ccc(C)c(Br)c2)cc1	nt	-2.3	nt	nt	nt
Cc1cccc(-c2nc(CS(=O)CC(=O)NCc3cccs3)c(C)o2)c1 (centres undefined)	0.4	-0.37	37	0.6	60*
Cc1cc(NC(=O)CS(=O)(=O)c2cn(Cc3cccc(F)c3)c3ccccc23)no1	0.3	nt	57*	0.4	72*
CC(=O)c1c(C)[nH]c(C(=O)CSc2nnc(-c3ccccc3)o2)c1C	0.7	0.18	57*	0.4	28
COC(=O)Nc1nnc(-c2ccccc2Cl)s1	1.2	0.85	20	0.8	-20
Cc1ccc(OCc2nnc(NC(=O)c3ccco3)s2)c(C)c1	0.8	1.5	-11	1.1	20
O=C(CN1C(=O)NC2(CCCCCCC2)C1=O)N1CCOCC1	1.1	-0.93	-4	1	-12
O=C1N[C@@H](Cc2ccccc2)C(=O)N1CCN1CCOCC1	1.3	2.1	4	1	-26
COc1ccc(CN(CCCN2CCOCC2)C(=O)Nc2ccccc2)cc1OC	0.4	0.73	25	0.8	57*
CCOC(=O)CN(C(=O)CN1CCC(n2nnc3cc(C)ccc32)CC1)c1ccccc1	0.4	0.7	18	0.8	55*
COc1ccc(NS(=O)(=O)c2ccc(OC)c3ccccc23)cn1	0.1	-1.5	17	0.8	85*
O=C1C(C=NCCCN2CCCC2=O)=C(O)c2ccccc21	1	0.15	6	0.9	-1
O=C(CSc1nnc(-c2ccc(Cl)cc2)n1Cc1ccco1)Nc1ccc2c(c1)OCCO2	0.8	-4	27	0.7	24
CCOC(=O)c1c(-c2ccccc2)csc1NC(=O)c1nn(CC)cc1Br	0.9	-1.5	10	0.9	10
CC(=O)C(=Nc1ccc(Cl)cc1Cl)NNc1cccc(Cl)c1	0	-1	99*	0	100*
O=C(COc1c(Br)cc(Br)c2cccnc12)N1CCc2ccccc2C1	1.3	-1.3	3	1	-34
Cc1c(C(=O)Nc2ccccc2)sc2nc(-c3ccccc3)cn12	0.2	-2	70*	0.3	76*
O=C(CCc1ccccc1)Nc1ccc2c(c1)OCCO2	0.8	0.17	5	1	20
CCCN(Cc1cc2cc(C)ccc2[nH]c1=O)S(C)(=O)=O	0.3	0.18	88*	0.1	73*
CCCCN1C(=O)C(O)(CC(=O)c2c(C)n[nH]c2C)c2cc(Br)ccc21 (centres undefined)	0.7	0.37	81*	0.2	30
Cc1ccc(/S(C)=N/S(=O)(=O)c2ccc(C)cc2)cc1 (centres undefined)	1.6	0.39	28	0.7	-59
N[C@@H](CO)c1nnc([C@H](CC(=O)O)NC(=O)C2CCNCC2)o1	nt	0.44	nt	nt	nt
